# Compound activity from PubChem.
# The full list was thinned out, with hits kept by preference.
# KDM5B inh = KDM5B demethylase inhibition; actives 2.6% (n = 220,000); Q9UGL1; Potency, µM (doses to about 57.7 µM), most hits filed as inhibitors; KDM5B demethylase, FDH-coupled NADH fluorescence (FDH is formaldehyde dehydrogenase); active means well fitted inhibition curve with a large enough effect; further: 0% is about no effect; nearly all actives have a fitted effect of over 70% in size
#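 qHTS format, multiple compound concentrations. Buffer 50 mM HEPES pH 7.5/0.01% Tween-20; 200 nM KDM5BΔAP final; 10 min compound preincubation; substrate-mix levels 12.5 µM peptide, 25 µM α-KG, 0.25 mM NAD⁺; 30 min RT; ΔRFU.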
# Starred values were filed as active, the others as inactive; i = inactive; ! = not active in a repeat. Potency means the concentration at half of the fitted maximal effect.
SMILES,KDM5B inh
O=C(NCc1ccc(F)cc1)c1ccc2oc(=O)n(Cc3ccccc3)c2c1,i
CCn1cnc2c1c(=O)n(CC(=O)Nc1ccc3c(c1)OCO3)c(=O)n2Cc1ccccc1,i
COc1ccc(CC(=O)NC2CCN(c3nc4ncccc4o3)CC2)cc1,32µM*
Cc1cccc(NC(=O)Cn2c(-c3ccc(Cl)cc3)nc(C)c(CCO)c2=O)c1C,i
Cc1cc(C)n2nc(C(=O)N3CCC(Cc4cccc(C(N)=O)c4)C3)nc2n1 (stereo not given),i
CN(C)C(=O)c1ccc2ccnn2c1,32µM*
CCCN(CCC)C(=O)c1cc2cc(Br)ccc2oc1=O,i
CCCNC(=O)Cn1ccn2nc(-c3ccccc3)c(CO)c2c1=O,i
COc1cccc(-c2nc(-c3ccc(F)cc3)cs2)c1,i
O=C(N/N=C(/c1ccccc1)c1ccncc1)C1CC1,i
CCCCn1nc(C(=O)NCc2ccccc2)c2ccccc2c1=O,i
CCCNc1nc2ccccc2nc1C(=O)Nc1cc(C)ccc1C,i
O=C(c1ccc(-c2ncc3cnc(-c4ccccc4)cn23)cc1)N1CCc2cccnc21,32µM*
COCCN1C(=O)[C@@H]2C[C@@H](CN2Cc2ccccc2)Oc2ccccc21,i
O=C(c1cccc(Cl)c1)N1CCc2nc(C3CC3)nc(-c3ccc(O)cc3)c2CC1,i
Cc1ccc(/C=C(/C#N)C(=O)NC2CCCCC2)cc1C,i
CCc1noc(-c2cccn3c(CNC(=O)c4cccc(N(C)C)c4)nnc23)n1,i
Cc1ccc(N(C(C)C(=O)N2CCCCCC2)S(C)(=O)=O)cc1 (stereo not given),i
CC(=O)N1CCN(c2nc3c(s2)CC(C(=O)NCc2ccc(C(C)C)cc2)CC3)CC1 (stereo not given),i
CC(C)(C)c1ccnc(N[C@H]2CO[C@H]3[C@@H]2OC[C@@H]3NC(=O)c2cccs2)n1,i
CC(=O)c1ccc(NC(=O)Cn2cc(C(C)=O)c3ccccc32)cc1,i
C[S+](=O)([O-])CCn1ncc2cc(OCc3cccc(-c4cncnc4)c3)ccc21,i
CN1CCC([C@@H]2CN(C(=O)c3ccccc3Cl)C[C@H]2C(N)=O)CC1,i
CCCC(C)c1nnc(NC(=O)C2CCN(C(=O)c3ccccc3F)CC2)s1 (stereo not given),i
CCOc1ccc(-c2cc3c(=O)n(CCNC(=O)c4cccc(N(C)C)c4)ccn3n2)cc1,32µM*
SMILES,KDM5B inh
CC(C)Cn1nc(C(=O)N2CCC(C(=O)Nc3ccc4c(c3)OCO4)CC2)c2ccccc2c1=O,i
c1ccc(CN2CC[C@H](c3nc4ncccc4[nH]3)C2)cc1,i
O=C(O)C1C2CCC(CC2)C1C(=O)NCCCN1CCOCC1 (stereo not given),i
COc1cccc(NC(=O)Cn2nc3c(cc2=O)CCCCC3)c1,i
Cc1cnc(C2CCC2)n1CC1CCN(C(=O)CCc2ccccc2)CC1,i
CN(C)C(=O)c1ccn2nccc2c1,32µM*
COc1ccccc1OCCn1c(NC(=O)c2ccco2)nc2ccccc21,i
CN(C)C[C@@H]1CN(c2ccccn2)C[C@H]1NC(=O)c1cnco1,32µM*
O=C(CSc1cc(C(=O)NC2CC2)c2ccccc2n1)NCC1CCCO1 (stereo not given),i
CCOc1cc(-c2nccn2CCNc2cccnc2)ccc1O,i
CC(C)(C)C(=O)Cc1[nH]c2cc(Cl)ccc2c1C(C)(C)C,i
CCN(CC)c1cc(CCC(=O)NCCN(C)C2CCCCC2)ccn1,28µM*
O=C1COc2ccc(-c3ccccc3F)nc2CN1CCOc1ccccc1,i
CCOC(=O)N1CCC(NC(=O)c2c(C)nn(-c3cccc(C)c3)c2-n2cccc2)CC1,i
CC(C)CNC(=O)c1ccc(NC(=O)C2CCCCC2)cc1,i
Cc1ccc(OCCNC(=O)c2cc(C3CC3)nc3ccccc23)cc1,i
CCCc1nc2ccccc2c(C(=O)OCC(=O)NC(=O)NC(C)(C)C)c1CC,i
COc1ccc(-c2ccnc(N[C@H]3CO[C@H]4[C@@H]3OC[C@H]4OCC(=O)N(C)C)n2)cc1,35µM*
Cc1ccc(-c2nnn(Cc3csc(-c4ccc(C)cc4)n3)n2)cc1,i
Cc1ccc(-c2cc(C(=O)NCCC(c3ccccc3)c3ccccc3)c3ccccc3n2)cc1,i
CCOc1ccc(CC(=O)NC2CCN(c3cc(-c4ccc(F)cc4)[nH]n3)C2)cc1OCC (stereo not given),8.9µM*
COc1ccc2c(c1)CC/C(=C\c1ccccc1Br)C2=O,i
O=C(c1cnn(-c2ccccc2)c1)N1CC[C@H](N2CCOCC2)[C@H](CCCO)C1,i
Clc1ccc(-n2nnnc2C2(Nc3ccccc3)CCCC2)cc1,i
Cc1cc(-c2nc3ccncc3[nH]2)c(C)o1,32µM*!
SMILES,KDM5B inh
O=C(NC1CCCCC1)c1cc2n(n1)CC(c1ccc3c(c1)OCO3)OC2 (stereo not given),i
O=C(c1ccccc1OCc1ccccc1)N1CCNCC(O)C1 (stereo not given),i
COc1ccc(-c2ccc3ncc(Nc4cccnc4OC)n3n2)cc1OC,22µM*
COc1ccc(-c2c(C)oc3cc(OCC(=O)c4ccccc4)ccc3c2=O)cc1,i
Cc1cc(C(=O)COC(=O)c2nn(C)c(=O)c3ccccc23)c(C)n1CC1CCCO1 (stereo not given),i
Cc1cccc(OC[C@H]2C[C@@H](NC(=O)C3CCCC3)[C@H](O)[C@@H]2O)n1,i
O=C1CC2(CCN(CC3CC3)CC2)Oc2ccccc21,32µM*
Cc1cc(N/N=C/c2ccc(Cl)c([N+](=O)[O-])c2)nc2ccccc12,i
CCC(=O)N1CCc2c(sc3ncnc(NCc4ccccc4)c23)C1,32µM*
CCn1c(N2CCC(Cc3ccccc3)CC2)nc2c1c(=O)n(C)c(=O)n2C,i
Fc1ccc(N2CCN(c3nc(-c4ccccc4F)no3)CC2)cc1,i
CC1=C[C@@H](CO)[C@H](C(C)C)C[C@H]1Cc1nnc(-c2ccncc2)o1,i
O=C(c1ccc2c(c1)OCO2)N1CCn2c(nnc2C2CCCNC2)C1 (stereo not given),i
CN(CCO)c1nc(-c2cccnc2)nc2ccccc12,i
COc1cccc([S+](=O)([O-])N2CCc3nc(C4CC4)nc(-c4ccc(Cl)cc4)c3CC2)c1,i
CCc1cc(CC)n(-c2nc3c(c(=O)n(CC)c(=O)n3C)n2CC)n1,i
COc1ncccc1-c1cnc2n[nH]c(-c3ccccc3C)c2n1,40µM*
COC(=O)c1cc(C2CC2)nc2c1c(C)nn2CC(=O)NC(C)C,i
Cc1ccc(CNC(=O)C2CCN(c3cc(C(F)(F)F)ncn3)CC2)cc1,i
Cc1nc(/C=C/C(=O)NC(C)C23CC4CC(CC(C4)C2)C3)cs1 (stereo not given),i
CCc1ccccc1-n1nc(-c2c(C)nc3scc(CC(=O)N4CCCC4)n3c2=O)cc1C,32µM*
COc1ccc(C(=O)N[C@@H]2CN(c3ccccn3)C[C@H]2CN(C)C)c(OC)c1,28µM*
